Laboratory results published in PubChem BioAssay (NCI).
This is part of a sample that, as a whole, favours compounds with a hit. Of some 83,000 tested, about 20% had one in any assay.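 Method: cells in 96-well plates; compound added at one concentration; 48 h incubation; percent growth measured; values under 10 scored active.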 Values without a mark were called inactive. The source made the active and inactive calls.

Test system: MDA-MB-468 breast
Assay: NCI-60 one-dose screen, 48 h (100 = growth as untreated, 0 = no growth, -100 = all killed)
Settings: 10 µM unless noted

Going from `COc1ccc(-c2nc3sccn3c2-c2ccnc(NCCCNS(=O)(=O)c3ccc4ccccc4c3)n2)cc1` to `Cc1nn(-c2nc3ccccc3[nH]2)c2c1C(c1ccc(OCC(N)=O)cc1)CC(=O)N2` (stereo not given), the growth rises from 71.1% to 108%.

`CC(C)(C)n1nc(C2CC2)c(Br)c1NC(=O)c1ccccc1F` and `Cc1ccc(NC(=O)c2ccccc2Cl)cc1` are the same in growth: 114% for the first, 114% for the second.

Compared with `CCc1cc(OC(=O)N2CCC(N3CCCCC3)CC2)ccc1Nc1cc(-c2ccc(-n3cccn3)cc2)[nH]n1`, `O=C(NC1CCCCC1)c1ccc(Nc2ncnc3c2cnn3-c2ccccc2)cc1` is lower in growth: 84.4% for the first, 76.1% for the second.

Going from `O=C1Nc2ccccc2C12C=C(c1ccccc1)Nc1c2c(-c2ccccc2)nn1-c1ccccc1` (stereo not given) to `CCN(CC)CCOC(=O)c1cc(OCc2ccccc2)c(OCc2ccccc2)c(OCc2ccccc2)c1`, the growth falls from 105% to 44%.

First: N#Cc1c(-c2ccc(F)cc2)nc(N/N=C/c2cccc(O)c2)nc1N1CCOCC1
Second: N#Cc1c(-c2cccc([N+](=O)[O-])c2)nc(SCC(=O)c2ccc(Cl)cc2)[nH]c1=O
The growth of the first is lower: 81.1% for the first, 110% for the second.

First: CCC(C)(c1cc(C(C)(C)C)c(O)c(C(C)(C)C)c1)c1cc(C(C)(C)C)c(O)c(C(C)(C)C)c1
Second: COc1ccc(/C=C2\COc3ccc(O)c(O)c3C2=O)c(OC)c1
The growth of the first is higher: 112% for the first, 27.9% for the second.

First: O=C(/C=C\c1ccc(O)cc1)c1ccccc1
Second: Cc1cc(Nc2nc(-c3ccncc3)nc3ccccc23)n[nH]1
The growth of the first is higher: 97.4% for the first, 84.2% for the second.

Compared with `CC(NNC(=S)N1CCCCCC1)c1ccc2ccccc2n1` (stereo not given), `N#CC1C=CN(CC(N)=O)c2ccc3cccnc3c21` (stereo not given) is higher in growth: 30.3% for the first, 96.2% for the second.

Compared with `Cc1ccc(-c2csc(NC(=O)CCCCl)n2)cc1`, `COc1ccc(/C=C2\NC(=S)NC2=O)cc1` is higher in growth: 93.3% for the first, 102% for the second.

First: C[C@@H]1C(=O)[C@@H]2C[C@@H](O)[C@@H](O)C[C@]2(C)[C@H]2CC[C@@]3(C)C(=C12)CC[C@@H]3[C@@](C)(O)[C@H](O)CCC(C)(C)O
Second: CN1CCN(Cc2ccc(NC(=O)c3cncc(C#Cc4cnc(N)c5ccncc45)c3)cc2C(F)(F)F)CC1
The growth of the first is higher: 103% for the first, 35.5% for the second.

`CC1=CC2C(C(O)CC3(C)C2CC(C)C32OCOC23COCO3)C2(C)C/C(=C/O)C(=O)C=C12` (stereo not given) was tested, and the growth was -16.2% (active).
In the case of `COC(=O)CCC/C=C\C[C@H]1C=CC(=O)/C1=C/C[C@@H](O)C/C=C\CC(F)(F)F`, the growth is reported as -6.29% (active).
For `c1ccc(-c2nnc(Nc3ccc4c(c3)OCCO4)o2)c(NCc2ccncc2)c1`, the growth was -33.4% (active).
With `Cc1cc(NC(=O)C2c3ccccc3C(=O)N(CC(C)C)C2c2cccs2)no1` (stereo not given) the growth was -56.6% (active).
In the case of `CN(C)CCS(=O)(=O)Nc1cc(-c2ccc3ncnc(Nc4ccc(F)c(Cl)c4)c3c2)cnc1Cl`, the growth is reported as -53% (active).
